# Reference: PubChem BioAssay
# For part of these data: Entries with a potency or affinity are not part of this list. Calls of active or inactive are those of the source.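 How the source made its calls, unless noted: active means primary screen hit whose fluorescence ratio, in both repeats, exceeds the weak agonist control mean by 3 SD; inactive means the rest.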
# Columns and labels:
# [1] = tested on: TRPC4 beta (transient receptor potential cation channel C4), mouse; test: activators of mouse TRPC4 channel, confirmation, cell-based, Fluo4 calcium, HEK293 TRPC4beta/mu-opioid, duplicates, 10 µM (AID 2426;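 active means fluorescence ratio normalized to control raised more than 50% in primary screen plus both repeat runs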;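 on activation: percent rise of integrated ratio over buffer wells lacking compound which define 0%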); details: Fluo4 calcium fluorescence, at 10 µM; active compounds read high
# [2] = tested on: transient receptor potential cation channel C4 beta (TRPC4), mouse; test: activators of mouse TRPC4 channel, confirmation, cell-based, second round, Fluo4, HEK293 TRPC4beta/mu-opioid, 1 µM (AID 2461;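 active means primary screen active and over 50% activation in each of two duplicate runs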;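 on activation: 0% = wells without test compound as baseline of integrated fluorescence ratio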); details: Fluo4 calcium fluorescence, at 1 µM; active compounds read high
# [3] = tested on: TRPC4 (transient receptor potential cation channel C4 beta), mouse; test: positive allosteric modulators of mouse TRPC4, confirmation, cell-based, second round, Fluo-4, HEK293 TRPC4beta/mu-opioid, 1 µM (AID 2554); details: DAMGO EC20, Fluo-4 calcium flux, at 1 µM; active compounds read high
# [4] = tested on: TRPC4 beta (transient receptor potential cation channel C4), mouse; test: positive allosteric modulators of mouse TRPC4, confirmation, cell-based, Fluo-4, HEK293 TRPC4beta/mu-opioid (AID 2555;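 active means primary screen hit whose calcium fluorescence ratio, in both repeats, exceeds the weak agonist control mean by 3 SD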); details: DAMGO EC20, Fluo-4 calcium flux, at 10 µM; active compounds read high
# [5] = biological target: Short transient receptor potential channel 4 (Mus musculus) (UniProt Q9QUQ5); test: inhibitors of mouse TRPC4 channel, confirmation, cell-based, Fluo4, HEK293 TRPC4beta/mu-opioid (AID 2636;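 active means calcium signal cut by more than 3 SD below the full-agonist control yet still positive, in both repeats and the earlier primary screen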); details: DAMGO, Fluo4 calcium flux, at 10 µM; active compounds read high
# [6] = biological target: Short transient receptor potential channel 4 (Mus musculus) (UniProt Q9QUQ5); test: inhibitors of mouse TRPC4 channel, confirmation, cell-based, second round, Fluo4, HEK293 TRPC4beta/mu-opioid, 1 µM (AID 2637;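 active means calcium signal ratio cut to more than 3 SD under the fully stimulated control mean yet still positive, in both repeats and the primary screen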); details: Fluo4 calcium flux, DAMGO, at 1 µM; active compounds read high
# [7] = biological target: Short transient receptor potential channel 4 (Mus musculus) (UniProt Q9QUQ5); test: TRPC4 positive allosteric modulators, dose response, cell-based, HEK293 TRPC4/mu-opioid, Fluo-4 calcium, EC20 DAMGO (AID 434941;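 active means earlier screen potentiator hit that boosts the TRPC4 ion channel at some dose, with a dose response; inactive means no potentiation, no dose response, or not a prior hit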;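 further: calcium entry triggered by an EC20 dose of DAMGO at the co-expressed mu-opioid receptor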)
# [8] = biological target: Short transient receptor potential channel 4 (Mus musculus) (UniProt Q9QUQ5); test: mouse TRPC4 channel inhibitors, dose response, cell-based, HEK293 TRPC4/mu-opioid, Fluo-4 calcium (AID 434942;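 active means primary screen inhibitor hit that blocks the TRPC4 channel at some tested dose, yielding a dose curve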)
# [9] = biological target: Short transient receptor potential channel 6 (Mus musculus) (UniProt Q61143); test: inhibition of mouse TRPC6 channel, confirmation, selectivity assay for TRPC4 inhibitor project, cell-based, HEK293, membrane potential dye, duplicate (AID 434948;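 active means active in primary screen and both duplicates, each dropping signal beyond three positive-control SD with fluorescence still positive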); details: HEK293 TRPC6, membrane potential dye fluorescence, at 10 µM; inhibition: active compounds read high, stimulated with maximal-effect acetylcholine unless noted; outcome: stimulated with maximal-effect acetylcholine unless noted
# [10] = biological target: Short transient receptor potential channel 6 (Mus musculus) (UniProt Q61143); test: activation of mouse TRPC6 channel, confirmation, selectivity assay for TRPC4 activator project, cell-based, HEK293, membrane potential dye, duplicate (AID 434950;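 active means membrane potential signal rise above negative control mean plus 3 SD in both duplicates, also active in the earlier TRPC4 screen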;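 on activation: 0% = buffer only wells and 100% = acetylcholine maximal-effect wells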); details: HEK293 TRPC6, membrane potential fluorescence, at 10 µM; active compounds read high
# [11] = biological target: Short transient receptor potential channel 6 (Mus musculus) (UniProt Q61143); test: TRPC6 potentiation by TRPC4 potentiator hits, confirmation, selectivity assay for TRPC4 potentiator project, HEK293 cells, membrane potential dye, duplicate (AID 434952;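 active means compound raising the membrane signal above positive-control mean plus 3 SD in both repeats, and a primary screen hit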); details: HEK293 TRPC6, membrane potential dye fluorescence, at 10 µM; maximal acetylcholine added after compound unless noted
# [12] = biological target: Short transient receptor potential channel 4 (Mus musculus) (UniProt Q9QUQ5); test: calcium flux activators in TRPC4/5HT1a cells, counter-screen for TRPC4 activator project, cell-based, second counter screen, HEK293 TRPC4/5HT1a, Fluo-4 (AID 434977;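 active means calcium signal rise above buffer-control mean plus 5 SD in both duplicates, and also a hit in the primary screen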;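 on activation: plate controls were assay buffer for no effect and maximal serotonin response for full effect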); details: Fluo-4 calcium flux, at 10 µM; active compounds read high
# [13] = calcium flux inhibitors in TRPC4/5HT1a cells, confirmation, counter-screen for TRPC4 inhibitor project, cell-based, second counter screen, HEK293 TRPC4/5HT1a, Fluo-4 (AID 434978;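 active means primary screen active whose calcium signal fell more than 3 SD beyond the full-serotonin control mean in both duplicate plates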;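 further: serotonin given first at submaximal then at maximal dose after compound preincubation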); details: Fluo-4 calcium flux, at 10 µM; inhibition: active compounds read high, serotonin added to trigger calcium flux unless noted; outcome: serotonin added to trigger calcium flux unless noted
# [14] = tested on: TRPC4 (mouse), co-expressed with 5HT1a in HEK293; test: calcium flux potentiators in TRPC4/5HT1a cells, confirmation, counter-screen for TRPC4 potentiator project, cell-based, second counter screen, HEK293 TRPC4/5HT1a, Fluo-4 (AID 434979;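 active means signal rise over 3 SD above mean of control wells given weak agonist, in both repeats and first screen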); details: Fluo-4 calcium flux, at 10 µM; outcome: serotonin added at its EC20 dose unless noted; potentiation: active compounds read high, serotonin added at its EC20 dose unless noted
# [15] = calcium flux activation in mu-opioid HEK293 cells, confirmation, counter-screen for TRPC4 activator project, cell-based, HEK293 mu-opioid receptor line (AID 449723;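 active means hit in primary screen, with calcium signal over 5 SD above buffer well mean in both duplicates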;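 further: counter screen cells carry the mu-opioid receptor alone and lack TRPC4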); details: Fluo-4 calcium fluorescence, at 10 µM; active compounds read high
# [16] = calcium flux enhancement in mu-opioid HEK293 cells, confirmation, counter-screen for TRPC4 allosteric potentiator project, cell-based, HEK293 mu-opioid receptor line (AID 449724;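 active means calcium signal rise more than 3 SD above the low-dose agonist control mean, in both duplicate plates and the primary screen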); details: Fluo-4 calcium flux, at 10 µM; compound added before EC20 DAMGO stimulus unless noted
# Chain of Short transient receptor potential channel 4 (Mus musculus) (Q9QUQ5 whole entry, looked up): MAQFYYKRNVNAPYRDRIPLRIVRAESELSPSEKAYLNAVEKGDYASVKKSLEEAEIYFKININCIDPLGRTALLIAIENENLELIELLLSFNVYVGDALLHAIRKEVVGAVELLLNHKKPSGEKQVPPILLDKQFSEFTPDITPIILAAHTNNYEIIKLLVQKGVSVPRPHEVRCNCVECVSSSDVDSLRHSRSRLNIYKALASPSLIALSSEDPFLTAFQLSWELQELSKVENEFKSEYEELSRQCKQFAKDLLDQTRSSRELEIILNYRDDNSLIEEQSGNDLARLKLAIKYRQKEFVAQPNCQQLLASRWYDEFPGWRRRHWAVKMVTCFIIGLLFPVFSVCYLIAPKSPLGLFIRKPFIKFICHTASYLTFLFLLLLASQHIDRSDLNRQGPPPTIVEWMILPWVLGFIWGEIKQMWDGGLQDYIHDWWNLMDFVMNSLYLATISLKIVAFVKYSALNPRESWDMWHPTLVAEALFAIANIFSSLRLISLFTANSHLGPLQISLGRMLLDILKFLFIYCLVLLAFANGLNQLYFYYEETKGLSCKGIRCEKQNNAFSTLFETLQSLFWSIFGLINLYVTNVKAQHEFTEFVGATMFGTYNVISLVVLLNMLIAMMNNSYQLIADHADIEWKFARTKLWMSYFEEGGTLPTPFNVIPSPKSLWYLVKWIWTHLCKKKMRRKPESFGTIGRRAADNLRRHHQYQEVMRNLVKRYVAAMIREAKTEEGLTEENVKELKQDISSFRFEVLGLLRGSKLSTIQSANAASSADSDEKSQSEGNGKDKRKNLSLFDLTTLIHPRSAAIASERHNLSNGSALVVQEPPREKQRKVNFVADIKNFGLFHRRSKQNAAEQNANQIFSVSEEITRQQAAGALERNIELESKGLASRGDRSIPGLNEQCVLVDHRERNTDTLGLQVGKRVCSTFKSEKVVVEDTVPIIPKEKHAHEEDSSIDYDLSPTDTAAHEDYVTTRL
# Chain of Short transient receptor potential channel 6 (Mus musculus) (Q61143 whole entry, looked up): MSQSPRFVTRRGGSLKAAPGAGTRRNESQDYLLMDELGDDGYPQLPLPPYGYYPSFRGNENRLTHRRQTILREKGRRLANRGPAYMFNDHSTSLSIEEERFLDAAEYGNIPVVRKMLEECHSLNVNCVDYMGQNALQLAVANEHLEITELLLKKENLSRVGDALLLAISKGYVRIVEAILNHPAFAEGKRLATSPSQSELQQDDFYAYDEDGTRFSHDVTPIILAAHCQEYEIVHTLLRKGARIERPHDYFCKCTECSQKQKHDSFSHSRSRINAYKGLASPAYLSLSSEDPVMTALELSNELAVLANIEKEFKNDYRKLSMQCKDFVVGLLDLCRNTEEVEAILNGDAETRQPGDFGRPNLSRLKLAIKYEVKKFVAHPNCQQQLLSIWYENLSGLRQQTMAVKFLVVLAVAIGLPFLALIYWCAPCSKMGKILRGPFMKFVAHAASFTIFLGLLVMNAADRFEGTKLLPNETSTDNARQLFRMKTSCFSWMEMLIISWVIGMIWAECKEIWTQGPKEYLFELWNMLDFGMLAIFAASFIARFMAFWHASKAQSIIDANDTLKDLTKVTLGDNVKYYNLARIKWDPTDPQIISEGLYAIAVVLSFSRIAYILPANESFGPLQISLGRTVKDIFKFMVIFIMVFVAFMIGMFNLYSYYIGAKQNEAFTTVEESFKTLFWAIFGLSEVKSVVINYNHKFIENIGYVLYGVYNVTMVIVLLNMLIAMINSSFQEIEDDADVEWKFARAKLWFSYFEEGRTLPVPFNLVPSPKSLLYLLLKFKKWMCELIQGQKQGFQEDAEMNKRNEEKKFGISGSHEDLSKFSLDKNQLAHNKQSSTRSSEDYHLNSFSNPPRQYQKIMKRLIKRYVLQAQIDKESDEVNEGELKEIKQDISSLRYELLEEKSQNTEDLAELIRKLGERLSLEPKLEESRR
smiles,measurement,setting,value
O=[N+]([O-])c1ccc(N2CCNCC2)cc1NC1CC1,activation,[1],64% (active)
same,activation,[2],67% (active)
same,outcome,[3],inactive
same,outcome,[4],inactive
same,outcome,[5],inactive
same,outcome,[6],inactive
same,outcome,[7],inactive
same,outcome,[8],inactive
same,outcome,[9],inactive
same,outcome,[10],inactive
same,outcome,[11],inactive
same,activation,[12],26.6% (active)
same,outcome,[13],inactive
same,outcome,[14],inactive
same,outcome,[15],inactive
same,outcome,[16],inactive
CCc1n[nH]c(CCN)n1,activation,[1],178% (active)
same,outcome,[2],inactive
same,outcome,[3],inactive
same,outcome,[4],inactive
same,outcome,[5],inactive
same,outcome,[6],inactive
same,outcome,[7],inactive
same,outcome,[8],inactive
same,outcome,[9],inactive
same,outcome,[10],inactive
same,outcome,[11],inactive
same,activation,[12],48.7% (active)
same,outcome,[13],inactive
same,outcome,[14],inactive
same,outcome,[15],inactive
same,outcome,[16],inactive
CC1CN(c2ccc([N+](=O)[O-])c3cccnc23)CC(C)N1 (stereo not given),activation,[1],108% (active)
same,activation,[2],81% (active)
same,outcome,[3],inactive
same,outcome,[4],inactive
same,outcome,[5],inactive
same,outcome,[6],inactive
same,outcome,[7],inactive
same,outcome,[8],inactive
same,outcome,[9],inactive
same,outcome,[10],inactive
same,outcome,[11],inactive
same,activation,[12],35.7% (active)
same,outcome,[13],inactive
same,outcome,[14],inactive
same,outcome,[15],inactive
same,outcome,[16],inactive
CC(N)Cc1c[nH]c2cc3c(cc12)OCCO3 (stereo not given),activation,[1],195% (active)
same,activation,[2],60% (active)
same,outcome,[3],inactive
same,outcome,[4],inactive
same,outcome,[5],inactive
same,outcome,[6],inactive
same,outcome,[7],inactive
same,outcome,[8],inactive
same,outcome,[9],inactive [setting not given]
same,outcome,[10],inactive
same,outcome,[11],inactive [setting not given]
same,activation,[12],107% (active)
same,outcome,[13],inactive [setting not given]
same,outcome,[14],inactive [setting not given]
same,outcome,[15],inactive
same,outcome,[16],inactive [setting not given]
COc1ccc2c(c1O)C13CCN(C)C(C2)C1CCC(=O)C3 (stereo not given),activation,[1],82% (active)
same,activation,[2],96% (active)
same,outcome,[3],inactive
same,outcome,[4],inactive
same,outcome,[5],inactive
same,outcome,[6],inactive
same,outcome,[7],inactive
same,outcome,[8],inactive
same,outcome,[9],inactive [setting not given]
same,activation,[10],27.5% (active)
same,outcome,[11],inactive [setting not given]
same,outcome,[12],inactive
same,outcome,[13],inactive [setting not given]
same,outcome,[14],inactive [setting not given]
same,outcome,[15],inactive
same,outcome,[16],inactive [setting not given]
N=c1c[n+](CC23CC4CC(CC(C4)C2)C3)[n-]o1,activation,[1],294% (active)
same,activation,[2],114% (active)
same,outcome,[3],inactive
same,outcome,[4],inactive
same,outcome,[5],inactive
same,outcome,[6],inactive
same,outcome,[7],inactive
same,outcome,[8],inactive
same,outcome,[9],inactive
same,activation,[10],38% (active)
same,outcome,[11],inactive
same,outcome,[12],inactive
same,outcome,[13],inactive
same,outcome,[14],inactive
same,outcome,[15],inactive
same,outcome,[16],inactive
CCOC(=O)C1(CCc2ccccc2)CCN(Cc2csc(C(C)=O)c2)CC1,outcome,[1],inactive
same,outcome,[2],inactive
same,outcome,[3],inactive
same,outcome,[4],inactive
same,outcome,[5],inactive
same,outcome,[6],inactive
same,outcome,[7],inactive
same,outcome,[8],inactive
same,outcome,[9],inactive
same,activation,[10],57.5% (active)
same,outcome,[11],inactive
same,outcome,[12],inactive
same,outcome,[13],inactive
same,outcome,[14],inactive
same,outcome,[15],inactive
same,outcome,[16],inactive
c1ccc2sc(N3CCNCC3)nc2c1,activation,[1],97% (active)
same,activation,[2],78% (active)
same,outcome,[3],inactive
same,outcome,[4],inactive
same,outcome,[5],inactive
same,outcome,[6],inactive
same,outcome,[7],inactive
same,outcome,[8],inactive
same,outcome,[9],inactive
same,activation,[10],29.5% (active)
same,outcome,[11],inactive
same,activation,[12],51.8% (active)
same,outcome,[13],inactive
same,outcome,[14],inactive
same,outcome,[15],inactive
same,outcome,[16],inactive
Fc1cccc(C2NCCc3[nH]cnc32)c1 (stereo not given),activation,[1],201% (active)
same,outcome,[2],inactive
same,outcome,[3],inactive
same,outcome,[4],inactive
same,outcome,[5],inactive
same,outcome,[6],inactive
same,outcome,[7],inactive
same,outcome,[8],inactive
same,outcome,[9],inactive
same,outcome,[10],inactive
same,outcome,[11],inactive
same,activation,[12],53.4% (active)
same,outcome,[13],inactive
same,outcome,[14],inactive
same,outcome,[15],inactive
same,outcome,[16],inactive
CN1CCN(c2ccc([N+](=O)[O-])c3cccnc23)CC1,activation,[1],85% (active)
same,activation,[2],78% (active)
same,potentiation,[3],33% (active)
same,potentiation,[4],26% (active)
same,outcome,[5],inactive
same,outcome,[6],inactive
same,outcome,[7],inactive
same,outcome,[8],inactive
same,outcome,[9],inactive
same,outcome,[10],inactive
same,outcome,[11],inactive
same,activation,[12],25.7% (active)
same,outcome,[13],inactive
same,potentiation,[14],16.9% (active)
same,outcome,[15],inactive
same,outcome,[16],inactive
CC1(C)CC(CCNCc2ccc3c(c2)OCO3)(Cc2ccccc2)CCO1 (stereo not given),activation,[1],169% (active)
same,outcome,[2],inactive
same,outcome,[3],inactive
same,outcome,[4],inactive
same,outcome,[5],inactive
same,outcome,[6],inactive
same,outcome,[7],inactive
same,outcome,[8],inactive
same,outcome,[9],inactive
same,activation,[10],70% (active)
same,outcome,[11],inactive
same,activation,[12],5.46% (active)
same,outcome,[13],inactive
same,outcome,[14],inactive
same,outcome,[15],inactive
same,outcome,[16],inactive
COC(=O)C1=CCCN(C)C1,activation,[1],96% (active)
same,outcome,[2],inactive
same,outcome,[3],inactive
same,outcome,[4],inactive
same,outcome,[5],inactive
same,outcome,[6],inactive
same,outcome,[7],inactive
same,outcome,[8],inactive
same,outcome,[9],inactive
same,activation,[10],70% (active)
same,outcome,[11],inactive
same,activation,[12],43.8% (active)
same,outcome,[13],inactive
same,outcome,[14],inactive
same,activation,[15],19.7% (active)
same,outcome,[16],inactive
CN(C)C1(CNC(=O)c2ccc(Cl)c(S(=O)(=O)NCc3ccco3)c2)CCCCC1,outcome,[1],inactive
same,activation,[2],71% (active)
same,outcome,[3],inactive
same,outcome,[4],inactive
same,outcome,[5],inactive
same,outcome,[6],inactive
same,outcome,[7],inactive
same,outcome,[8],inactive
same,outcome,[9],inactive
same,activation,[10],36% (active)
same,outcome,[11],inactive
same,outcome,[12],inactive
same,outcome,[13],inactive
same,outcome,[14],inactive
same,outcome,[15],inactive
same,outcome,[16],inactive
CCC1(C)CC(CCNCc2ccc(N(C)C)cc2)(c2ccc(F)cc2)CCO1 (stereo not given),activation,[1],184% (active)
same,outcome,[2],inactive
same,outcome,[3],inactive
same,outcome,[4],inactive
same,outcome,[5],inactive
same,outcome,[6],inactive
same,outcome,[7],inactive
same,outcome,[8],inactive
same,outcome,[9],inactive
same,outcome,[10],inactive
same,outcome,[11],inactive
same,outcome,[12],inactive
same,outcome,[13],inactive
same,outcome,[14],inactive
same,outcome,[15],inactive
same,outcome,[16],inactive
COc1ccc(C(CNC(=O)c2ccc3c(c2)CCC3)N(C)C)cc1 (stereo not given),activation,[1],237% (active)
same,activation,[2],142% (active)
same,outcome,[3],inactive
same,outcome,[4],inactive
same,outcome,[5],inactive
same,outcome,[6],inactive
same,outcome,[7],inactive
same,outcome,[8],inactive
same,outcome,[9],inactive
same,activation,[10],76.5% (active)
same,outcome,[11],inactive
same,outcome,[12],inactive
same,outcome,[13],inactive
same,outcome,[14],inactive
same,activation,[15],12.1% (active)
same,outcome,[16],inactive
